For 40 compounds, relative cell viability results are on record in the supplement of paper PMC7184167.

Structures can show the parent of a compound that is named as a salt.

This assay deals with replication-induced senescent mouse newborn dermal fibroblasts (NBF). In words: relative cell viability of senescent cells (fraction); higher = less killing of senescent cells. As to conditions: 1 µM; 3 days. How it is done: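 Replication-induced senescent newborn mouse skin fibroblasts (NBFs) in 24-well plates were treated with a Selleck FDA-approved drug library at 1 µM for 3 days.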
In turn, `CC(C(=O)O)c1cccc(C(=O)c2ccccc2)c1` (stereo not given) [Ketoprofen] registered a relative cell viability of 0.757.

Compound `O=C(CCCCCCC(=O)Nc1ccccc1)NO` [Vorinostat (SAHA, MK0683)] had a relative cell viability of 0.75.

Turning to `Oc1c(Cl)cc(Cl)c2cccnc12` [Chloroxine], the relative cell viability stood at 0.982.

For `COc1cc([C@@H]2c3cc4c(cc3[C@@H](O[C@@H]3O[C@@H]5CO[C@@H](c6cccs6)O[C@H]5[C@H](O)[C@H]3O)[C@H]3COC(=O)[C@H]23)OCO4)cc(OC)c1O` [Teniposide], the relative cell viability came out at 1.08.

The compound `C[C@H]1C[C@H]2[C@@H]3CCC4=CC(=O)C=C[C@]4(C)[C@@]3(F)[C@@H](O)C[C@]2(C)[C@@]1(O)C(=O)CO` [Betamethasone] had a relative cell viability of 0.229.

`COc1ccc2[nH]cc(CCNC(C)=O)c2c1` [Melatonin] yielded a relative cell viability of 1.05.

`C[C@]12CC[C@@H]3c4ccc(O)cc4CC[C@H]3[C@@H]1CC[C@@H]2O` [Estradiol] gave a relative cell viability of 1.13.

`Nc1ccc(S(=O)(=O)Nc2ccccn2)cc1` [Sulfapyridine]: the relative cell viability turned out to be 0.951.

Compound `O=S(=O)(O)CCS` [Mesna] showed a relative cell viability of 1.04.

In turn, `CN1CCC(=C2c3ccccc3CCc3sccc32)CC1` [Pizotifen Malate] registered a relative cell viability of 0.0212.

Consider `COc1cc(C(=O)NS(=O)(=O)c2ccccc2C)ccc1Cc1cn(C)c2ccc(NC(=O)OC3CCCC3)cc12` [Zafirlukast], for which the relative cell viability was 0.957.

The compound `CC(C(=O)O)c1ccc(-c2ccccc2)c(F)c1` (stereo not given) [Flurbiprofen] registered a relative cell viability of 1.04.

The compound `Clc1ccc2nsnc2c1NC1=NCCN1` [Tizanidine HCl] displayed a relative cell viability of 0.994.

`CCOc1ccccc1OCCN[C@H](C)Cc1ccc(OC)c(S(N)(=O)=O)c1` [Tamsulosin hydrochloride] registered a relative cell viability of 1.1.

Turning to `CC(C)Cn1cnc2c(N)nc3ccccc3c21` [Imiquimod], the relative cell viability was determined as 0.273.

For the compound `NC(=O)NO` [Hydroxyurea], the relative cell viability was found to be 0.967.

`CCCc1nc2c(C)cc(-c3nc4ccccc4n3C)cc2n1Cc1ccc(-c2ccccc2C(=O)O)cc1` [Telmisartan] had a relative cell viability of 1.15.

Consider `CCc1cc(C(N)=S)ccn1` [Ethionamide], for which the relative cell viability is 0.932.

`CC1(C)O[C@@H]2C[C@H]3[C@@H]4CCC5=CC(=O)C=C[C@]5(C)[C@H]4[C@@H](O)C[C@]3(C)[C@]2(C(=O)CO)O1` [Desonide] came in with a relative cell viability of 1.14.

`Nc1nc2c(ncn2COCCO)c(=O)[nH]1` [Aciclovir] gave a relative cell viability of 1.06.

Take `O=C1CCC(N2C(=O)c3ccccc3C2=O)C(=O)N1` (stereo not given) [Thalidomide]: the relative cell viability was determined as 0.296.

In the case of `O=c1[nH]c(=O)n([C@H]2C[C@H](O)[C@@H](CO)O2)cc1I` [Idoxuridine], the relative cell viability worked out at 0.949.

In the case of `Cc1[nH]c(/C=C2\C(=O)Nc3ccccc32)c(C)c1CCC(=O)O` [Orantinib (TSU-68, SU6668)], the relative cell viability worked out at 0.577.

As to `CNC(=O)c1cc(Oc2ccc(NC(=O)Nc3ccc(Cl)c(C(F)(F)F)c3)c(F)c2)ccn1` [Regorafenib (BAY 73-4506)], the relative cell viability was 0.958.

`C#C[C@]1(O)CC[C@H]2[C@@H]3CCC4=CC(=O)CC[C@@H]4[C@H]3CC[C@@]21CC` [Levonorgestrel] gave a relative cell viability of 0.996.

In turn, `CC(C)(C)c1cc(NC(=O)Nc2ccc(-c3cn4c(n3)sc3cc(OCCN5CCOCC5)ccc34)cc2)no1` [Quizartinib (AC220)] registered a relative cell viability of 0.955.

The compound `N=C(N)NC(=O)c1nc(Cl)c(N)nc1N` [Amiloride HCl] displayed a relative cell viability of 0.768.

For `CC(=O)[C@H]1CC[C@H]2[C@@H]3CCC4=CC(=O)CC[C@]4(C)[C@H]3CC[C@]12C` [Progesterone], the relative cell viability is 0.968.

`C=C1/C(=C\C=C2/CCC[C@]3(C)[C@@H]([C@H](C)/C=C/[C@H](C)C(C)C)CC[C@@H]23)C[C@@H](O)C[C@@H]1O` [Doxercalciferol] showed a relative cell viability of 1.22.

Compound `Cc1nc(Nc2ncc(C(=O)Nc3c(C)cccc3Cl)s2)cc(N2CCN(CCO)CC2)n1` [Dasatinib] returned a relative cell viability of 1.39.

Turning to `COc1cc2nc(N(C)CCCNC(=O)C3CCCO3)nc(N)c2cc1OC` (stereo not given) [Alfuzosin HCl], the relative cell viability was determined as 0.96.

`CN(C)CCc1c[nH]c2ccc(Cn3cncn3)cc12` [Rizatriptan Benzoate] had a relative cell viability of 1.09.

In the case of `C#CCC(Cc1cnc2nc(N)nc(N)c2n1)c1ccc(C(=O)N[C@@H](CCC(=O)O)C(=O)O)cc1` (stereo not given in full) [Pralatrexate], the relative cell viability was found to be 0.863.

`Clc1cccc(Cl)c1NC1=NCCN1` [Clonidine HCl] showed a relative cell viability of 1.04.

The compound `Cn1ccnc1S` [Methimazole] registered a relative cell viability of 0.994.

Compound `Nc1ccc(S(=O)(=O)Nc2ncccn2)cc1` [Sulfadiazine] returned a relative cell viability of 1.11.

Compound `COc1ccccc1OCC(O)CN1CCN(CC(=O)Nc2c(C)cccc2C)CC1` (stereo not given) [Ranolazine] showed a relative cell viability of 0.994.

In turn, `C[C@@H](Oc1cc(-c2cnn(C3CCNCC3)c2)cnc1N)c1c(Cl)ccc(F)c1Cl` yielded a relative cell viability of 0.71.

Take `CC(=O)OCC(=O)[C@@]12N=C(C)O[C@@H]1C[C@H]1[C@@H]3CCC4=CC(=O)C=C[C@]4(C)[C@H]3[C@@H](O)C[C@@]12C` [Deflazacort]: the relative cell viability came out at 1.04.

On to `NC(=O)c1cnccn1` [Pyrazinamide], for which the relative cell viability worked out at 1.17.
